The text below walks through data of PubChem BioAssay AID624116 (National Center for Advancing Translational Sciences (NCATS), 2012).

Results filed as inconclusive are left out. A call without a number means that no potency is given here. Activity calls are given as the source filed them. Calls come from the whole dose curve; as a rule, active = well fitted activation curve with a large enough effect; inconclusive = small, poorly fitted or top-dose-only effect; inactive = no such curve, though single readings can be large or run the other way.
Potency is the fitted concentration of half-maximal effect.

The test can be described thus: qHTS Assay for Rab9 Promoter Activators: Hit Validation Using Renilla Luciferase Read-Out for Rab9. As to conditions: Huh7 Rab9 promoter Renilla luciferase reporter, 24 h; series mostly up to 76.9 µM. An outline of the steps:
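Luciferase reporter read-out: promoter activation measured by luminescence after 10 min with detection reagent at room temperature. Cells were Huh7 with a stable promoter-luciferase construct, treated 24 h at 37 deg C.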
Turning to `Cc1[nH]n(-c2cccc3ccccc23)c(=O)c1/C=N/c1sc2c(c1C#N)CCC2`, the Potency result is “inactive”. With `COc1cccc(C(C(=O)NC2CCCC2)N(CCC(C)C)C(=O)CCC(=O)Nc2cc(C)on2)c1` (stereo not drawn), the Potency entry was “inactive”. Consider `Cc1cccc(NC(=O)CSc2nc3ccccc3o2)c1`, for which the Potency result is “inactive”. Regarding `COc1ccccc1NC(=S)NCc1ccc(Cl)cc1`, the Potency entry is “inactive”. In the case of `COC(=O)c1sccc1NC(=S)OC`, the Potency entry was “inactive”.

As for `O=C(CN1C(=O)COc2ccc(Cl)cc21)NCC1CCCO1` (stereo not drawn), the Potency result was “inactive”.

Regarding `COc1ccc(C(=O)OCC(=O)N2CCCC2=O)c(OC)c1`, the Potency result was “inactive”. As for `CCC(=O)NC(=S)Nc1ccc(N2CCOCC2)cc1`, the Potency result was “inactive”. With `O=C(CSc1ncccn1)Nc1cccc2ccccc12`, the Potency entry is “inactive”. `CC(=O)c1c(C)[nH]c(C(=O)Nc2cccc(S(=O)(=O)N(C)C)c2)c1C`: the Potency was 20.7 µM (active). For `CC1(C)CC(=O)c2c(O)c(-c3ccccc3)c(=O)n(-c3ccccc3)c2C1`, the Potency entry is “inactive”. In the case of `COc1cccc(C2Nc3ccccc3NC3=C2C(=O)CC(C)(C)C3)c1` (stereo not drawn), the Potency entry was “inactive”. In the case of `COCCNC(=O)C1CCC(CNS(=O)(=O)c2ccc(F)cc2)CC1` (stereo not drawn), the Potency result was “inactive”.

As for `Cc1ccccc1NC(=O)Cc1nc(COC(=O)CC(C)c2ccccc2)cs1` (stereo not drawn), the Potency entry was “inactive”. Take `COC(=O)c1ccc(NC(=O)c2ccc3nc(C)sc3c2)cc1`: the Potency entry is “inactive”. Take `Cc1ccc(C(=O)Nc2nnc(S(=O)(=O)N3CCOCC3)s2)cc1`: the Potency entry is “inactive”. With `CCCOP(=O)(c1ccc(N(C)C)cc1)C(O)c1cccnc1` (stereo not drawn), the Potency result was “inactive”. Turning to `O=C(C[N+]1(CC#Cc2ccccc2)CCCCC1)c1ccccc1`, the Potency result was “inactive”. Regarding `CCCN(CCC)CCCNC(=O)c1cc2cc3ccc(Cl)cc3nc2o1`, the Potency entry was “inactive”. As for `O=C(CSc1nnc(-c2ccccn2)o1)Nc1ccccc1F`, the Potency entry is “inactive”.

Turning to `Cc1nc(-c2ccc(S(=O)(=O)Oc3ccc(Cl)cc3Cl)s2)cs1`, the Potency result is “inactive”. As to `COc1ccc(-c2nnc(SCC(=O)/C(C#N)=C(\C)N)o2)cc1`, the Potency result was “inactive”. With `Cc1ccc(S(=O)(=O)/N=C(/Nc2ccccn2)c2ccc(Cl)cc2)cc1`, the Potency is 14.6 µM (active). As to `CC1=C(C(=O)OC2CCCC(C)C2)C(c2ccccc2)NC(=O)N1` (stereo not drawn), the Potency result is “inactive”. Next, `CCOC(=O)CSc1nc2cc(C)ccc2cc1C#N`: “inactive”; `CN(C)/C=N/c1c(C#N)cnn1-c1nc2ccccc2s1`: “inactive”.

On to `O=C(NCCc1ccccc1)c1cc2ncc(Br)cn2n1`, for which the Potency entry was “inactive”.

In the case of `COc1ccc(-c2cc(C(=O)Nc3ccccc3F)on2)cc1`, the Potency result was “inactive”. On to `COc1ccc(S(=O)(=O)NC(C(=O)NCCc2ccccn2)C(C)C)cc1` (stereo not drawn), for which the Potency result is “inactive”. Next, `Cc1c(C(O)CN2CCN(Cc3ccc4c(c3)OCO4)CC2)c2ccccc2n1C` (stereo not drawn): “inactive”; `CCC(=O)Nc1cc(-c2cc3ccccc3oc2=O)ccc1OC`: “inactive”; `CC(C)(C)C(=O)NC(=S)Nc1ccccc1F`: “inactive”. For the molecule `CCCCc1cc(=O)oc2cc(OCC(=O)N3CCOCC3)ccc12`, the Potency entry is “inactive”. Consider `CC(Sc1nnc(C(F)(F)F)n1C)C(=O)Nc1ccc(S(N)(=O)=O)cc1` (stereo not drawn), for which the Potency entry was “inactive”. On to `Cc1nc(SCC(=O)NC(=O)NC(C)(C)C)nc(C)c1C`, for which the Potency result was “inactive”. With `COC(=O)c1ccccc1S(=O)(=O)NNC(=O)Nc1ccccc1`, the Potency entry is “inactive”.

`O=C(CCCOc1ccc(Cl)cc1)N1CCCCC1`: the Potency entry was “inactive”. The same measure for `CCOC(=O)C1(Cc2cccc(Cl)c2)CCCN(C(=O)CCSC)C1` (stereo not drawn): “inactive”.
